Among the data in publication PMC11006913 are binding signal values, retold here.

What all share (assay): PBM; 200 nM protein, PBS
Holding throughout (conditions): dsDNA, one strand shown

Test [1] has as its target CRX (Homo sapiens, UniProt O43186 26-111).
The target of test [2] is CRX (Homo sapiens, UniProt O43186 26-111, E42D).
Test [3] deals with PITX2 (Homo sapiens, UniProt Q99697 72-157).
The target of test [4] is CRX (Homo sapiens, UniProt O43186 26-111, R41L).
For test [5], the target named is VAX1 (Homo sapiens, UniProt Q5SQQ9 86-172).
Test [6] concerns the target VAX1 (Homo sapiens, UniProt Q5SQQ9 86-172, T142I).
Test [7] deals with VAX1 (Homo sapiens, UniProt Q5SQQ9 86-172, K157R).
Sequence of VAX1 (Homo sapiens, UniProt Q5SQQ9 86-172, K157R) (Q5SQQ9 86-172 K157R): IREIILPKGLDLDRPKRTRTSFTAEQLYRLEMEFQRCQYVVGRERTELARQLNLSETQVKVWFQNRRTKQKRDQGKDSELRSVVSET

Sequence of CRX (Homo sapiens, UniProt O43186 26-111) (O43186 26-111): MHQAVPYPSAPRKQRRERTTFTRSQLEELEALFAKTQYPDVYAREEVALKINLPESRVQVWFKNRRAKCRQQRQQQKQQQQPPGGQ
Sequence of CRX (Homo sapiens, UniProt O43186 26-111, R41L) (O43186 26-111 R41L): as the sequence (O43186 26-111) above, with R16L counted along it
Sequence of CRX (Homo sapiens, UniProt O43186 26-111, E42D) (O43186 26-111 E42D): as the sequence (O43186 26-111) above, with E17D counted along it
Sequence of VAX1 (Homo sapiens, UniProt Q5SQQ9 86-172, T142I) (Q5SQQ9 86-172 T142I): as the sequence (Q5SQQ9 86-172 K157R) above, with T57I, R72K counted along it
Sequence of VAX1 (Homo sapiens, UniProt Q5SQQ9 86-172) (Q5SQQ9 86-172): as the sequence (Q5SQQ9 86-172 K157R) above, with R72K counted along it

As for AGTAATCC, the binding signal in test [1] was 13.2 upbm affinity estimate (log intensity, higher = more binding, comparable within an allelic series); in test [2], 13.1 upbm affinity estimate (log intensity, higher = more binding, comparable within an allelic series); in test [3], 13.1 upbm affinity estimate (log intensity, higher = more binding, comparable within an allelic series); in test [4] it was 13 upbm affinity estimate (log intensity, higher = more binding, comparable within an allelic series).
Take AAGATTAA: the binding signal in test [1] is 12.9 upbm affinity estimate (log intensity, higher = more binding, comparable within an allelic series); in test [2] it was 12.9 upbm affinity estimate (log intensity, higher = more binding, comparable within an allelic series); in test [3] it was 12.5 upbm affinity estimate (log intensity, higher = more binding, comparable within an allelic series); in test [4], 12.6 upbm affinity estimate (log intensity, higher = more binding, comparable within an allelic series).
Turning to ACTAATCC, the binding signal is 13.6 upbm affinity estimate (log intensity, higher = more binding, comparable within an allelic series) in test [1]; 13.7 upbm affinity estimate (log intensity, higher = more binding, comparable within an allelic series) in test [2]; 13.4 upbm affinity estimate (log intensity, higher = more binding, comparable within an allelic series) in test [3]; 13.4 upbm affinity estimate (log intensity, higher = more binding, comparable within an allelic series) in test [4].
For GATTAAGC, the binding signal was 13.1 upbm affinity estimate (log intensity, higher = more binding, comparable within an allelic series) in test [1]; 13.1 upbm affinity estimate (log intensity, higher = more binding, comparable within an allelic series) in test [2]; 12.7 upbm affinity estimate (log intensity, higher = more binding, comparable within an allelic series) in test [3]; 12.6 upbm affinity estimate (log intensity, higher = more binding, comparable within an allelic series) in test [4].
With AGGGATTA, the binding signal in test [1] is 13.6 upbm affinity estimate (log intensity, higher = more binding, comparable within an allelic series); in test [2], 13.7 upbm affinity estimate (log intensity, higher = more binding, comparable within an allelic series); in test [3], 13.5 upbm affinity estimate (log intensity, higher = more binding, comparable within an allelic series); in test [4], 13.7 upbm affinity estimate (log intensity, higher = more binding, comparable within an allelic series).
Consider CGTTAATC, for which the binding signal in test [1] is 12.8 upbm affinity estimate (log intensity, higher = more binding, comparable within an allelic series); in test [2] it was 12.6 upbm affinity estimate (log intensity, higher = more binding, comparable within an allelic series); in test [3] it was 12.4 upbm affinity estimate (log intensity, higher = more binding, comparable within an allelic series); in test [4], 12.3 upbm affinity estimate (log intensity, higher = more binding, comparable within an allelic series).
Turning to ACCTCCCA, the binding signal in test [1] was 8.37 upbm affinity estimate (log intensity, higher = more binding, comparable within an allelic series); in test [2] it was 8.4 upbm affinity estimate (log intensity, higher = more binding, comparable within an allelic series); in test [3] it was 8.05 upbm affinity estimate (log intensity, higher = more binding, comparable within an allelic series); in test [4], 8.28 upbm affinity estimate (log intensity, higher = more binding, comparable within an allelic series).
With CGGATTAA, the binding signal was 13.7 upbm affinity estimate (log intensity, higher = more binding, comparable within an allelic series) in test [1]; 13.8 upbm affinity estimate (log intensity, higher = more binding, comparable within an allelic series) in test [2]; 13.4 upbm affinity estimate (log intensity, higher = more binding, comparable within an allelic series) in test [3]; 13.7 upbm affinity estimate (log intensity, higher = more binding, comparable within an allelic series) in test [4].
GTTGGCCA: the binding signal in test [1] was 8.35 upbm affinity estimate (log intensity, higher = more binding, comparable within an allelic series); in test [2] it was 8.33 upbm affinity estimate (log intensity, higher = more binding, comparable within an allelic series); in test [3], 8.06 upbm affinity estimate (log intensity, higher = more binding, comparable within an allelic series); in test [4] it was 8.24 upbm affinity estimate (log intensity, higher = more binding, comparable within an allelic series).
As to ATAATCCG, the binding signal was 13.7 upbm affinity estimate (log intensity, higher = more binding, comparable within an allelic series) in test [1]; 13.8 upbm affinity estimate (log intensity, higher = more binding, comparable within an allelic series) in test [2]; 13.3 upbm affinity estimate (log intensity, higher = more binding, comparable within an allelic series) in test [3]; 13.9 upbm affinity estimate (log intensity, higher = more binding, comparable within an allelic series) in test [4].
As to GCTAATCC, the binding signal is 13.4 upbm affinity estimate (log intensity, higher = more binding, comparable within an allelic series) in test [1]; 13.5 upbm affinity estimate (log intensity, higher = more binding, comparable within an allelic series) in test [2]; 13.3 upbm affinity estimate (log intensity, higher = more binding, comparable within an allelic series) in test [3]; 13.4 upbm affinity estimate (log intensity, higher = more binding, comparable within an allelic series) in test [4].
Consider ATAGATTA, for which the binding signal in test [1] is 12.7 upbm affinity estimate (log intensity, higher = more binding, comparable within an allelic series); in test [2], 12.5 upbm affinity estimate (log intensity, higher = more binding, comparable within an allelic series); in test [3], 12.3 upbm affinity estimate (log intensity, higher = more binding, comparable within an allelic series); in test [4] it was 12.3 upbm affinity estimate (log intensity, higher = more binding, comparable within an allelic series).
As for CAGGATTA, the binding signal was 13.1 upbm affinity estimate (log intensity, higher = more binding, comparable within an allelic series) in test [1]; 13.2 upbm affinity estimate (log intensity, higher = more binding, comparable within an allelic series) in test [2]; 12.9 upbm affinity estimate (log intensity, higher = more binding, comparable within an allelic series) in test [3]; 13 upbm affinity estimate (log intensity, higher = more binding, comparable within an allelic series) in test [4].
For AGTTAATC, the binding signal in test [1] is 12.7 upbm affinity estimate (log intensity, higher = more binding, comparable within an allelic series); in test [2], 12.7 upbm affinity estimate (log intensity, higher = more binding, comparable within an allelic series); in test [3], 12.3 upbm affinity estimate (log intensity, higher = more binding, comparable within an allelic series); in test [4], 12.4 upbm affinity estimate (log intensity, higher = more binding, comparable within an allelic series).
Consider AACTTTAA, for which the binding signal in test [1] was 10.5 upbm affinity estimate (log intensity, higher = more binding, comparable within an allelic series); in test [2], 10.2 upbm affinity estimate (log intensity, higher = more binding, comparable within an allelic series); in test [5], 9.82 upbm affinity estimate (log intensity, higher = more binding, comparable within an allelic series); in test [6], 9.35 upbm affinity estimate (log intensity, higher = more binding, comparable within an allelic series); in test [7], 9.35 upbm affinity estimate (log intensity, higher = more binding, comparable within an allelic series).
Regarding TAATCCCA, the binding signal in test [1] is 13.4 upbm affinity estimate (log intensity, higher = more binding, comparable within an allelic series); in test [2], 13.4 upbm affinity estimate (log intensity, higher = more binding, comparable within an allelic series); in test [3] it was 13.4 upbm affinity estimate (log intensity, higher = more binding, comparable within an allelic series); in test [4], 13.3 upbm affinity estimate (log intensity, higher = more binding, comparable within an allelic series).
For TAATCCGA, the binding signal is 13.6 upbm affinity estimate (log intensity, higher = more binding, comparable within an allelic series) in test [1]; 13.6 upbm affinity estimate (log intensity, higher = more binding, comparable within an allelic series) in test [2]; 13.1 upbm affinity estimate (log intensity, higher = more binding, comparable within an allelic series) in test [3]; 13.5 upbm affinity estimate (log intensity, higher = more binding, comparable within an allelic series) in test [4].
Take GGCTTAAC: the binding signal in test [1] is 12.7 upbm affinity estimate (log intensity, higher = more binding, comparable within an allelic series); in test [2], 12.6 upbm affinity estimate (log intensity, higher = more binding, comparable within an allelic series); in test [3], 12.7 upbm affinity estimate (log intensity, higher = more binding, comparable within an allelic series); in test [4], 12.1 upbm affinity estimate (log intensity, higher = more binding, comparable within an allelic series).
As for GGATTATA, the binding signal was 13.5 upbm affinity estimate (log intensity, higher = more binding, comparable within an allelic series) in test [1]; 13.6 upbm affinity estimate (log intensity, higher = more binding, comparable within an allelic series) in test [2]; 13.2 upbm affinity estimate (log intensity, higher = more binding, comparable within an allelic series) in test [3]; 13.7 upbm affinity estimate (log intensity, higher = more binding, comparable within an allelic series) in test [4].
